# Laboratory results: PubChem BioAssay AID1159580 (chemical genetic matrix, 2015)
# The campaign covered roughly 5,500 compounds. About 2,000 (36%) were called active. Inconclusive results (about 18%) are left out. No stated cut-off is given here; in the data, active means normalized growth mostly below about 0.91 (no sharp cut-off); inconclusive means no clear call, values can overlap the other calls; inactive means mostly above about 0.92. The list shows a part of the results.
# Test: chemical genetic growth profiling, strain panel (AID 1159580);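 further: tested at 20 µM; growth read once vehicle control cultures reached saturation at 30 °C; 1 = growth at the plate median or of vehicle wells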
# Conditions: growth OD
structure (smiles),measurement,setting,value
Cc1ccc(C(C)C)c(O)c1C(=O)O,normalized growth,"S. cerevisiae deletion strains, locus YAL013W, strain DEP1, stronger effect = lower value",0.993 (inactive)
same,normalized growth,"S. cerevisiae deletion strains, locus YBR021W, strain FUR4, stronger effect = lower value",0.912 (inactive)
same,normalized growth,"S. cerevisiae deletion strains, locus YBR229C, strain ROT2, stronger effect = lower value",0.986 (inactive)
same,normalized growth,"S. cerevisiae deletion strains, locus YCL029C, strain bik1, stronger effect = lower value",0.951 (inactive)
same,normalized growth,"S. cerevisiae deletion strains, locus YDL035C, strain GPR1, stronger effect = lower value",0.997 (inactive)
same,normalized growth,"S. cerevisiae deletion strains, locus YDL074C, strain BRE1, stronger effect = lower value",0.998 (inactive)
same,normalized growth,"S. cerevisiae deletion strains, locus YDL101C, strain DUN1, stronger effect = lower value",0.999 (inactive)
same,normalized growth,"S. cerevisiae deletion strains, locus YDL134C, strain PPH21, stronger effect = lower value",0.998 (inactive)
same,normalized growth,"S. cerevisiae deletion strains, locus YDL185W, strain tfp1, stronger effect = lower value",0.784 (active)
same,normalized growth,"S. cerevisiae deletion strains, locus YDL192W, strain arf1, stronger effect = lower value",0.95 (inactive)
same,normalized growth,"S. cerevisiae deletion strains, locus YDR101C, strain arx1, stronger effect = lower value",0.971 (inactive)
same,normalized growth,"S. cerevisiae deletion strains, locus YDR162C, strain NBP2, stronger effect = lower value",0.977 (inactive)
same,normalized growth,"S. cerevisiae deletion strains, locus YDR318W, strain mcm21, stronger effect = lower value",0.96 (inactive)
same,normalized growth,"S. cerevisiae deletion strains, locus YDR388W, stronger effect = lower value",0.935 (inactive)
same,normalized growth,"S. cerevisiae deletion strains, locus YDR502C, strain sam2, stronger effect = lower value",0.957 (inactive)
same,normalized growth,"S. cerevisiae deletion strains, locus YEL061C, strain CIN8, stronger effect = lower value",0.981 (inactive)
same,normalized growth,"S. cerevisiae deletion strains, locus YER110C, stronger effect = lower value",0.959 (inactive)
same,normalized growth,"S. cerevisiae deletion strains, locus YER155C, strain BEM2, stronger effect = lower value",0.914 (active)
same,normalized growth,"S. cerevisiae deletion strains, locus YER167W, strain BCK2, stronger effect = lower value",0.973 (inactive)
same,normalized growth,"S. cerevisiae deletion strains, locus YGL078C, strain dbp3, stronger effect = lower value",0.859 (active)
same,normalized growth,"S. cerevisiae deletion strains, locus YGL086W, strain mad1, stronger effect = lower value",0.975 (inactive)
same,normalized growth,"S. cerevisiae deletion strains, locus YGL248W, strain PDE1, stronger effect = lower value",0.995 (inactive)
same,normalized growth,"S. cerevisiae deletion strains, locus YGR078C, strain PAC10, stronger effect = lower value",1 (inactive)
same,normalized growth,"S. cerevisiae deletion strains, locus YGR135W, strain pre9, stronger effect = lower value",0.975 (inactive)
same,normalized growth,"S. cerevisiae deletion strains, locus YGR252W, strain gcn5, stronger effect = lower value",0.919 (inactive)
same,normalized growth,"S. cerevisiae deletion strains, locus YHR030C, strain SLT2, stronger effect = lower value",0.97 (inactive)
same,normalized growth,"S. cerevisiae deletion strains, locus YHR079C, strain IRE1 (second series), stronger effect = lower value",0.936 (inactive)
same,normalized growth,"S. cerevisiae deletion strains, locus YHR094C, strain hxt1, stronger effect = lower value",0.923 (active)
same,normalized growth,"S. cerevisiae deletion strains, locus YHR129C, strain ARP1, stronger effect = lower value",0.965 (inactive)
same,normalized growth,"S. cerevisiae deletion strains, locus YHR200W, strain rpn10, stronger effect = lower value",0.945 (inactive)
same,normalized growth,"S. cerevisiae deletion strains, locus YIL066C, strain RNR3, stronger effect = lower value",1.01 (inactive)
same,normalized growth,"S. cerevisiae deletion strains, locus YIL073C, strain SPO22, stronger effect = lower value",1 (inactive)
same,normalized growth,"S. cerevisiae deletion strains, locus YIL125W, strain kgd1, stronger effect = lower value",0.808 (active)
same,normalized growth,"S. cerevisiae deletion strains, locus YIR030C, strain dcg1, stronger effect = lower value",0.949 (inactive)
same,normalized growth,"S. cerevisiae deletion strains, locus YJL095W, strain BCK1, stronger effect = lower value",0.992 (inactive)
same,normalized growth,"S. cerevisiae deletion strains, locus YJL134W, strain LCB3, stronger effect = lower value",0.955 (inactive)
same,normalized growth,"S. cerevisiae deletion strains, locus YJL168C, strain set2, stronger effect = lower value",0.921 (active)
same,normalized growth,"S. cerevisiae deletion strains, locus YJL187C, strain SWE1 (second series), stronger effect = lower value",1.01 (inactive)
same,normalized growth,"S. cerevisiae deletion strains, locus YJR043C, strain POL32, stronger effect = lower value",0.981 (inactive)
same,normalized growth,"S. cerevisiae deletion strains, locus YJR075W, strain HOC1, stronger effect = lower value",0.998 (inactive)
same,normalized growth,"S. cerevisiae deletion strains, locus YKL009W, strain mrt4, stronger effect = lower value",0.897 (inactive)
same,normalized growth,"S. cerevisiae deletion strains, locus YKL068W, stronger effect = lower value",0.82 (active)
same,normalized growth,"S. cerevisiae deletion strains, locus YKL085W, strain MDH1 (second series), stronger effect = lower value",0.83 (active)
same,normalized growth,"S. cerevisiae deletion strains, locus YKL085W, strain MDH1, stronger effect = lower value",0.83 (active)
same,normalized growth,"S. cerevisiae deletion strains, locus YKL190W, strain CNB1, stronger effect = lower value",0.987 (inactive)
same,normalized growth,"S. cerevisiae deletion strains, locus YKR001C, strain vps1, stronger effect = lower value",0.917 (inactive)
same,normalized growth,"S. cerevisiae deletion strains, locus YLR039C, strain RIC1, stronger effect = lower value",0.943 (inactive)
same,normalized growth,"S. cerevisiae deletion strains, locus YLR058C, strain SHM2, stronger effect = lower value",0.995 (inactive)
same,normalized growth,"S. cerevisiae deletion strains, locus YLR102C, strain apc9, stronger effect = lower value",0.918 (active)
same,normalized growth,"S. cerevisiae deletion strains, locus YLR262C, strain YPT6, stronger effect = lower value",0.986 (inactive)
same,normalized growth,"S. cerevisiae deletion strains, locus YLR268W, strain sec22, stronger effect = lower value",0.96 (inactive)
same,normalized growth,"S. cerevisiae deletion strains, locus YLR330W, strain CHS5, stronger effect = lower value",0.947 (inactive)
same,normalized growth,"S. cerevisiae deletion strains, locus YLR342W, strain FKS1 (second series), stronger effect = lower value",0.973 (inactive)
same,normalized growth,"S. cerevisiae deletion strains, locus YLR371W, strain rom2, stronger effect = lower value",0.94 (inactive)
same,normalized growth,"S. cerevisiae deletion strains, locus YLR418C, strain cdc73, stronger effect = lower value",0.946 (inactive)
same,normalized growth,"S. cerevisiae deletion strains, locus YML016C, strain PPZ1, stronger effect = lower value",0.977 (inactive)
same,normalized growth,"S. cerevisiae deletion strains, locus YML032C, strain rad52, stronger effect = lower value",0.959 (inactive)
same,normalized growth,"S. cerevisiae deletion strains, locus YML124C, strain tub3, stronger effect = lower value",0.929 (active)
same,normalized growth,"S. cerevisiae deletion strains, locus YMR078C, strain ctf18, stronger effect = lower value",0.916 (inactive)
same,normalized growth,"S. cerevisiae deletion strains, locus YMR223W, strain ubp8, stronger effect = lower value",0.972 (inactive)
same,normalized growth,"S. cerevisiae deletion strains, locus YMR263W, strain SAP30, stronger effect = lower value",0.989 (inactive)
same,normalized growth,"S. cerevisiae deletion strains, locus YMR307W, strain GAS1, stronger effect = lower value",0.967 (inactive)
same,normalized growth,"S. cerevisiae deletion strains, locus YNL067W, strain RPL9B, stronger effect = lower value",0.997 (inactive)
same,normalized growth,"S. cerevisiae deletion strains, locus YNL128W, strain TEP1, stronger effect = lower value",1.01 (inactive)
same,normalized growth,"S. cerevisiae deletion strains, locus YNL233W, strain BNI4, stronger effect = lower value",0.993 (inactive)
same,normalized growth,"S. cerevisiae deletion strains, locus YNL250W, strain rad50, stronger effect = lower value",0.848 (active)
same,normalized growth,"S. cerevisiae deletion strains, locus YNL271C, strain bni1, stronger effect = lower value",0.831 (active)
same,normalized growth,"S. cerevisiae deletion strains, locus YNL298W, strain CLA4, stronger effect = lower value",0.842 (active)
same,normalized growth,"S. cerevisiae deletion strains, locus YNL307C, strain MCK1, stronger effect = lower value",0.928 (inactive)
same,normalized growth,"S. cerevisiae deletion strains, locus YNR052C, strain pop2, stronger effect = lower value",0.951 (inactive)
same,normalized growth,"S. cerevisiae deletion strains, locus YOL006C, strain TOP1, stronger effect = lower value",0.977 (inactive)
same,normalized growth,"S. cerevisiae deletion strains, locus YOL012C, strain htz1",1.59 (inactive)
same,normalized growth,"S. cerevisiae deletion strains, locus YOL147C, strain pex11, stronger effect = lower value",0.937 (inactive)
same,normalized growth,"S. cerevisiae deletion strains, locus YOR061W, strain CKA2, stronger effect = lower value",0.989 (inactive)
same,normalized growth,"S. cerevisiae deletion strains, locus YOR069W, strain VPS5, stronger effect = lower value",0.974 (inactive)
same,normalized growth,"S. cerevisiae deletion strains, locus YOR136W, strain idh2, stronger effect = lower value",0.979 (inactive)
same,normalized growth,"S. cerevisiae deletion strains, locus YOR144C, strain elg1, stronger effect = lower value",0.928 (active)
same,normalized growth,"S. cerevisiae deletion strains, locus YOR184W, strain ser1, stronger effect = lower value",0.962 (inactive)
same,normalized growth,"S. cerevisiae deletion strains, locus YOR316C, strain cot1, stronger effect = lower value",0.93 (inactive)
same,normalized growth,"S. cerevisiae deletion strains, locus YPL241C, strain CIN2, stronger effect = lower value",0.971 (inactive)
same,normalized growth,"S. cerevisiae deletion strains, locus YPR119W, strain clb2, stronger effect = lower value",0.918 (active)
same,normalized growth,"S. cerevisiae deletion strains, locus YPR141C, strain kar3, stronger effect = lower value",0.797 (active)
same,normalized growth,"S. cerevisiae deletion strains, locus YPR163C, strain tif3, stronger effect = lower value",0.908 (active)
same,normalized growth,"S. cerevisiae deletion strains, locus YPR167C, strain met16, stronger effect = lower value",0.936 (inactive)
same,normalized growth,"S. cerevisiae deletion strains, strain wtn01, stronger effect = lower value",0.955 (inactive)
same,normalized growth,"S. cerevisiae strains, strain wild type, stronger effect = lower value",0.988 (inactive)
